Experimental data: PubChem BioAssay AID1159580 (chemical genetic matrix, 2015)
Several values for one entry are separate records, joined by “and”; a condition that tells them apart may be missing. Identical values can stand only once. The campaign covered roughly 5,500 compounds. About 2,000 (36%) were called active. Another 18% or so got no clear call; they are omitted. No stated cut-off is given here; in the data, active means normalized growth mostly below about 0.91 (no sharp cut-off); inconclusive means no clear call, values can overlap the other calls; inactive means mostly above about 0.92. Some of the results follow. Some compounds were tested as several samples or in several runs, with calls that do not always agree.

Test: chemical genetic growth profiling, strain panel (AID 1159580);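 further: tested at 20 µM; growth read once vehicle control cultures reached saturation at 30 °C; 1 = growth at the plate median or of vehicle wells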
Details: S. cerevisiae deletion strains, growth OD

CN1CCN(CCCN2c3ccccc3Sc3ccc(Cl)cc32)CC1
normalized growth (locus YAL013W, strain DEP1, stronger effect = lower value): 0.216 (active) and 1.03 (inactive)
normalized growth (locus YAL021C, strain ccr4, stronger effect = lower value): 0.706 (active)
normalized growth (locus YAL026C, strain drs2, stronger effect = lower value): 0.0669 (active)
normalized growth (locus YAL030W, strain snc1, stronger effect = lower value): 0.922 (active)
normalized growth (locus YAL040C, strain CLN3, stronger effect = lower value): 0.97 (inactive)
normalized growth (locus YBL061C, strain skt5, stronger effect = lower value): 0.888 (active)
normalized growth (locus YBR009C, strain hhf1, stronger effect = lower value): 0.8 (active)
normalized growth (locus YBR021W, strain FUR4, stronger effect = lower value): 0.413 (active)
normalized growth (locus YBR023C, strain chs3, stronger effect = lower value): 0.868 (active)
normalized growth (locus YBR171W, strain sec66, stronger effect = lower value): 0.987 (inactive)
normalized growth (locus YBR229C, strain ROT2, stronger effect = lower value): 1 (inactive)
normalized growth (locus YBR231C, strain swc5, stronger effect = lower value): 0.663 (active)
normalized growth (locus YCL011C, strain gbp2, stronger effect = lower value): 0.772 (active)
normalized growth (locus YCL016C, strain dcc1, stronger effect = lower value): 0.938 (inactive)
normalized growth (locus YCL029C, strain bik1, stronger effect = lower value): 1.03 (inactive)
normalized growth (locus YCL061C, strain MRC1 (second series), stronger effect = lower value): 0.997 (inactive)
normalized growth (locus YCL069W, strain vba3, stronger effect = lower value): 0.966 (inactive)
normalized growth (locus YCR088W, strain abp1, stronger effect = lower value): 0.831 (active)
normalized growth (locus YDL005C, strain med2, stronger effect = lower value): 1 (inactive)
normalized growth (locus YDL035C, strain GPR1, stronger effect = lower value): 0.214 (active)
normalized growth (locus YDL040C, strain nat1, stronger effect = lower value): 0.964 (inactive)
normalized growth (locus YDL074C, strain BRE1, stronger effect = lower value): 0.296 (active)
normalized growth (locus YDL101C, strain DUN1, stronger effect = lower value): 0.965 (inactive)
normalized growth (locus YDL134C, strain PPH21, stronger effect = lower value): 0.982 (inactive)
normalized growth (locus YDL185W, strain tfp1, stronger effect = lower value): 0.964 (inactive)
normalized growth (locus YDL192W, strain arf1, stronger effect = lower value): 0.0937 (active)
normalized growth (locus YDR001C, strain nth1, stronger effect = lower value): 0.993 (inactive)
normalized growth (locus YDR069C, strain doa4, stronger effect = lower value): 0.804 (active)
normalized growth (locus YDR101C, strain arx1, stronger effect = lower value): 0.929 (inactive)
normalized growth (locus YDR137W, strain rgp1, stronger effect = lower value): 1.26 [resistant] (active)
normalized growth (locus YDR150W, strain NUM1, stronger effect = lower value): 0.563 (active)
normalized growth (locus YDR159W, strain sac3, stronger effect = lower value): 0.974 (inactive)
normalized growth (locus YDR162C, strain NBP2, stronger effect = lower value): 0.0524 (active)
normalized growth (locus YDR195W, strain ref2): 1.15 [resistant] (active)
normalized growth (locus YDR297W, strain sur2, stronger effect = lower value): 0.968 (inactive)
normalized growth (locus YDR318W, strain mcm21, stronger effect = lower value): 0.91 (active)
normalized growth (locus YDR334W, strain swr1, stronger effect = lower value): 0.94 (inactive)
normalized growth (locus YDR335W, strain msn5, stronger effect = lower value): 0.96 (inactive)
normalized growth (locus YDR363W, strain ESC2, stronger effect = lower value): 0.891 (inactive)
normalized growth (locus YDR388W, stronger effect = lower value): 0.805 (active)
normalized growth (locus YDR392W, strain spt3, stronger effect = lower value): 0.954 (inactive)
normalized growth (locus YDR502C, strain sam2, stronger effect = lower value): 0.39 (active)
normalized growth (locus YEL003W, strain gim4, stronger effect = lower value): 0.832 (active)
normalized growth (locus YEL037C, strain rad23, stronger effect = lower value): 0.963 (inactive)
normalized growth (locus YEL061C, strain CIN8 (second series), stronger effect = lower value): 0.986 (inactive)
normalized growth (locus YEL061C, strain CIN8, stronger effect = lower value): 0.664 (active)
normalized growth (locus YER002W, strain NOP16, stronger effect = lower value): 1 (inactive)
normalized growth (locus YER015W, strain faa2, stronger effect = lower value): 0.556 (active)
normalized growth (locus YER016W, strain bim1, stronger effect = lower value): 0.972 (inactive)
normalized growth (locus YER110C, stronger effect = lower value): 1.02 (inactive)
normalized growth (locus YER111C, strain swi4, stronger effect = lower value): 0.993 (inactive)
normalized growth (locus YER155C, strain BEM2 (second series), stronger effect = lower value): 0.861 (active)
normalized growth (locus YER155C, strain BEM2, stronger effect = lower value): 1.04 (inactive)
normalized growth (locus YER167W, strain BCK2, stronger effect = lower value): 0.858 (active)
normalized growth (locus YFR010W, strain ubp6, stronger effect = lower value): 0.734 (active)
normalized growth (locus YGL078C, strain dbp3, stronger effect = lower value): 0.966 (inactive)
normalized growth (locus YGL086W, strain mad1, stronger effect = lower value): 0.61 (active)
normalized growth (locus YGL167C, strain pmr1, stronger effect = lower value): 0.947 (inactive)
normalized growth (locus YGL173C, strain kem1, stronger effect = lower value): 0.874 (active)
normalized growth (locus YGL227W, strain vid30, stronger effect = lower value): 0.997 (inactive)
normalized growth (locus YGL240W, strain doc1, stronger effect = lower value): 1.01 (inactive)
normalized growth (locus YGL248W, strain PDE1, stronger effect = lower value): 0.99 (inactive)
normalized growth (locus YGL253W, strain hxk2, stronger effect = lower value): 0.927 (inactive)
normalized growth (locus YGR078C, strain PAC10, stronger effect = lower value): 0.594 (active)
normalized growth (locus YGR135W, strain pre9, stronger effect = lower value): 0.544 (active)
normalized growth (locus YGR229C, strain SMI1, stronger effect = lower value): 0.065 (active) and 1.02 (inactive)
normalized growth (locus YGR252W, strain gcn5, stronger effect = lower value): 0.309 (active)
normalized growth (locus YHR013C, strain ard1, stronger effect = lower value): 0.872 (inactive)
normalized growth (locus YHR027C, strain rpn1, stronger effect = lower value): 0.594 (active)
normalized growth (locus YHR030C, strain SLT2, stronger effect = lower value): 0.465 (active) and 1.02 (inactive)
normalized growth (locus YHR079C, strain IRE1 (second series), stronger effect = lower value): 0.969 (inactive)
normalized growth (locus YHR079C, strain IRE1, stronger effect = lower value): 1 (inactive)
normalized growth (locus YHR094C, strain hxt1, stronger effect = lower value): 1 (inactive)
normalized growth (locus YHR129C, strain ARP1, stronger effect = lower value): 0.932 (inactive)
normalized growth (locus YHR142W, strain chs7, stronger effect = lower value): 0.854 (active)
normalized growth (locus YHR200W, strain rpn10, stronger effect = lower value): 0.869 (active)
normalized growth (locus YIL066C, strain RNR3, stronger effect = lower value): 0.793 (active)
normalized growth (locus YIL073C, strain SPO22, stronger effect = lower value): 0.854 (inactive)
normalized growth (locus YIL125W, strain kgd1, stronger effect = lower value): 0.958 (inactive)
normalized growth (locus YIR030C, strain dcg1, stronger effect = lower value): 1 (inactive)
normalized growth (locus YJL092W, strain hpr5, stronger effect = lower value): 0.942 (inactive)
normalized growth (locus YJL095W, strain BCK1 (second series), stronger effect = lower value): 0.919 (active)
normalized growth (locus YJL095W, strain BCK1, stronger effect = lower value): 0.494 (active) and 1.04 (inactive)
normalized growth (locus YJL115W, strain asf1, stronger effect = lower value): 0.99 (inactive)
normalized growth (locus YJL129C, strain trk1, stronger effect = lower value): 0.83 (active)
normalized growth (locus YJL134W, strain LCB3, stronger effect = lower value): 0.991 (inactive)
normalized growth (locus YJL154C, strain vps35, stronger effect = lower value): 0.982 (inactive)
normalized growth (locus YJL164C, strain tpk1, stronger effect = lower value): 0.878 (active)
normalized growth (locus YJL166W, strain qcr8, stronger effect = lower value): 0.809 (active)
normalized growth (locus YJL168C, strain set2, stronger effect = lower value): 1.01 (inactive)
normalized growth (locus YJL187C, strain SWE1 (second series), stronger effect = lower value): 0.85 (active)
normalized growth (locus YJR043C, strain POL32, stronger effect = lower value): 0.247 (active)
normalized growth (locus YJR066W, strain TOR1, stronger effect = lower value): 0.968 (inactive)
normalized growth (locus YJR075W, strain HOC1, stronger effect = lower value): 0.131 (active)
